Test results reported in PubChem BioAssay (NCATS).
Results filed as inconclusive are left out. Calls of active or inactive are those of the source. Calls follow the shape of the full dose curve. Square brackets hold non-standard residues; d marks the D form. Peptide text beside a SMILES is read from it. * marks the point of attachment. Benzoyl(4-tBu) = CC(C)(C)c1ccc(C(=O)*)cc1; Lys(Et2) = CCN(CC)CCCC[C@H](N)C(=O)O

Test: Cytotoxicity counterscreen for inhibitors of SARS-CoV-2 cell entry (AID 1645845); also: nearly all actives have a fitted effect of over 50% in size; also: potency is read from the fitted curve at half-maximal effect; as to activity change, negative = cytotoxicity: % is scaled to controls: 0 for no effect and ±100 for the full control effect
Conditions: cell viability (SARS-CoV-2 entry assay cells); series mostly up to 57.1 µM; activity change, negative = cytotoxicity: at the top concentration
In short: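 48 h compound treatment (after 1 h preincubation), HEK293-ACE2 cells, 37 C/5% CO2; ATP luminescence endpoint; normalized to cell wells and media blanks.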

Q: With Cc1ccc(NS(=O)(=O)c2ccc3c(c2)C2C=CCC2C(c2ccc(C(=O)O)cc2)N3)cc1C (stereo not given) as the molecule, how does the “outcome” value read?
A: Its value is “inactive”.

Q: For CCC(=O)N1CCOc2c(cc(-c3cc(OC)cc(OC)c3)cc2C(=O)N[C@H]2CCCN(C)C2)C1, which “outcome” value is on record?
A: The value was “inactive”.

Q: Which “activity change, negative = cytotoxicity” value does the source give for CC(C)(C)C(=O)N1N=CC[C@H]1c1ccccc1 here?
A: Its value is 0.217% (inactive).

Q: For CN[C@@H](C)C(=O)N[C@H](C(=O)N1CCC[C@H]1c1nc(C(=O)c2ccc(F)cc2)cs1)C1CCCCC1, which “activity change, negative = cytotoxicity” value is on record?
A: The value was -7.89% (inactive).

Q: For NC(=O)c1cc(F)cc2c1C(=O)N(C1CCN(C3CCC(F)(F)CC3)CC1)C2, which “outcome” value is on record?
A: The value was “inactive”.

Q: For c1ccc(CNCc2ccc(CN3CCCNCCNCCCNCC3)cc2)nc1, which “activity change, negative = cytotoxicity” value is on record?
A: Its value is 4.7% (inactive).

Q: For O=C1Cc2cc(C(=O)NC3C[C@H]4CC[C@@H](C3)N4S(=O)(=O)CC3CCN(CCCC(F)(F)F)CC3)c(Cl)cc2N1 (stereo not given in full), which “outcome” value is on record?
A: The value was “inactive”.

Q: With C[C@H](NC(=O)/C(C#N)=C/c1cccc(Br)n1)c1ccccc1 as the molecule, how does the Potency read?
A: The Potency was 28.2 µM (active).

Q: With O=C1OC2(CCC(C(=O)Nc3ccn(-c4ccccc4F)n3)CC2)c2cnccc21 (stereo not given) as the molecule, how does the “outcome” value read?
A: Its value is “inactive”.

Q: With COc1ccc([C@@H]2CC(=O)c3c(O)cc(O[C@@H]4O[C@H](CO[C@@H]5O[C@@H](C)[C@H](O)[C@@H](O)[C@H]5O)[C@@H](O)[C@H](O)[C@H]4O)cc3O2)cc1O as the molecule, how does the “activity change, negative = cytotoxicity” value read?
A: The value was -3.14% (inactive).

Q: With Nc1nc(F)nc2c1ncn2[C@@H]1O[C@H](COP(=O)(O)O)[C@@H](O)[C@@H]1O as the molecule, how does the “outcome” value read?
A: Its value is “inactive”.

Q: With C[C@]12CCCN1CC1=NNC(=O)c3cc(F)cc4[nH]c2c1c34 as the molecule, how does the “outcome” value read?
A: The value was “inactive”.

Q: For COc1cc2c(cc1OC)CN(CCc1ccc(-n3nnc(-c4cc(OC)c(OC)cc4NC(=O)c4cc(=O)c5ccccc5o4)n3)cc1)CC2, which activity change, negative = cytotoxicity is on record?
A: Its activity change, negative = cytotoxicity is 2.79% [at 0.702 µM] (inactive).

Q: For C=C1[C@H](OC(=O)/C=C(\C)CC)C[C@@H](C(C)C)[C@@H]2[C@H]([C@@H](C)OC(C)=O)C(=O)C[C@@H]12, which “outcome” value is on record?
A: Its value is “inactive”.

Q: Which “activity change, negative = cytotoxicity” value does the source give for COc1cc2ncnc(Oc3cccc(NC(=O)Nc4cc(C(C)(C)C(F)(F)F)on4)c3)c2cc1OC here?
A: Its value is -0.114% (inactive).

Q: With Cc1cc(Oc2ccc3nc(COc4ccc(CC5SC(=O)NC5=O)cc4)n(C)c3c2)cc(C)c1N (stereo not given) as the molecule, how does the “activity change, negative = cytotoxicity” value read?
A: The value was 2.81% (inactive).

Q: Which “activity change, negative = cytotoxicity” value does the source give for CCO[C@@H]1OC(=O)C[C@@H]1NC(=O)[C@@H]1CCCN1C(=O)[C@@H](NC(=O)c1ccc(N)c(Cl)c1)C(C)(C)C here?
A: The value was 2.7% (inactive).

Q: For C[C@]12CCC3[C@@H](CC[C@H]4NC(=O)C=C[C@]34C)[C@@H]1CC[C@@H]2C(=O)Nc1cc(C(F)(F)F)ccc1C(F)(F)F (stereo not given in full), which “activity change, negative = cytotoxicity” value is on record?
A: Its value is -2.4% (inactive).

Q: With Cc1nc(NC(=O)N2CCCC2C(N)=O)sc1-c1ccnc(C(C)(C)C(F)(F)F)c1 (stereo not given) as the molecule, how does the “activity change, negative = cytotoxicity” value read?
A: Its value is -13% (inactive).

Q: Which “activity change, negative = cytotoxicity” value does the source give for CN(CCO)C1CCN(c2ccc(Nc3ncc4c5ccnc(F)c5n(C5CCCC5)c4n3)nc2)CC1 here?
A: Its value is -7.25% [at 27.1 µM] (inactive).

Q: With O=C(/C=C/c1ccc(/C=C/C(=O)Nc2ccc(C3=NCCN3)cc2)cc1)Nc1ccc(C2=NCCN2)cc1 as the molecule, how does the activity change, negative = cytotoxicity read?
A: Its activity change, negative = cytotoxicity is -2.26% [at 5.25 µM] (inactive).

Q: With COCCNc1cc(NC(=O)N2CCCc3cc(CN4CCN(C)CC4=O)c(C=O)nc32)ncc1C#N as the molecule, how does the activity change, negative = cytotoxicity read?
A: The activity change, negative = cytotoxicity was 2.9% [at 11.3 µM] (inactive).

Q: With CCN(CC)CCCC[C@H](NC(=O)[C@H](CC(C)C)NC(=O)[C@H](C)NC(=O)[C@H](Cc1ccccc1)NC(=O)c1ccc(C(C)(C)C)cc1)C(=O)N[C@@H](CO)C(=O)OC ({Benzoyl(4-tBu)}-FAL[Lys(Et2)]S-OMe) as the molecule, how does the “activity change, negative = cytotoxicity” value read?
A: Its value is -17.4% (inactive).

Q: Which “activity change, negative = cytotoxicity” value does the source give for Oc1ccc(Nc2nc(-c3ccc(Cl)cc3)cs2)cc1 here?
A: The value was -26.4% (inactive).

Q: With COC(=O)N1CC2(CC2)C[C@H](C(=O)NO)[C@H]1C(=O)N1CCN(c2ccccc2)CC1 as the molecule, how does the “outcome” value read?
A: The value was “inactive”.

Q: Which “outcome” value does the source give for O=C(NOCC(O)CO)c1ccc(F)c(F)c1Nc1ccc(I)cc1F (stereo not given) here?
A: Its value is “inactive”.

Q: Which “activity change, negative = cytotoxicity” value does the source give for Cc1nn(C)c(COc2ccc(N3CCN(S(=O)(=O)N(C)C)CC3)cc2)c1-c1cccc2c(CCCOc3cccc4ccccc34)c(C(=O)O)n(CCN3CCOCC3)c12 here?
A: The value was -4.05% (inactive).

Q: For C=Cc1cc(O)cc2nc(-c3ccc(O)c(F)c3)oc12, which “activity change, negative = cytotoxicity” value is on record?
A: Its value is -23.8% (inactive).

Q: Which “activity change, negative = cytotoxicity” value does the source give for COc1ccnc2[nH]cc(C(=O)C(=O)N3CCN(C(=O)c4ccccc4)C[C@H]3C)c12 here?
A: The value was -18.5% (inactive).

Q: With Cc1ccc(NC(=O)c2ccc(CN3CC[C@H](N(C)C)C3)c(C(F)(F)F)c2)cc1Nc1nccc(-c2cncnc2)n1 as the molecule, how does the “activity change, negative = cytotoxicity” value read?
A: Its value is 2.48% [at 27.1 µM] (inactive).

Test: Primary qHTS to identify inhibitors of SARS-CoV-2 cell entry (AID 1645846); also: nearly all actives have a fitted effect of over 45% in size
Conditions: SARS-CoV-2 pseudovirus cell entry assay, luminescence; activity change, negative = inhibition: at 57.1 µM (top of the series) unless noted
In short: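 Inhibition of spike-mediated entry was scored in human ACE2-transfected Expi293F cells. Particles were MLV-pseudotyped with Wuhan-Hu-1 S carrying a 19-aa C-terminal deletion; signal was luciferase after two days, scaled between spike PP and fusion-protein-free PP.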

Q: For CC1CCC(n2c3cnccc3c3cnc(Nc4ccc5c(n4)CCN(C(=O)CO)C5)nc32)CC1 (stereo not given), which outcome is on record?
A: The outcome was “inactive [at 11.3 µM]”.

Q: With N#Cc1ccnc(N2C(=O)CC[C@H]2C(=O)N(c2cncc(F)c2)C(C(=O)NC2CC(F)(F)C2)c2ccccc2Cl)c1 (stereo not given in full) as the molecule, how does the activity change, negative = inhibition read?
A: Its activity change, negative = inhibition is -25.5%.

Q: Which activity change, negative = inhibition does the source give for CC(C)(C)C(=O)CN1C(=O)[C@H](NC(=O)Nc2cccc(C(=O)O)c2)CN(C2CCCCC2)c2ccccc21 here?
A: Its activity change, negative = inhibition is -4.52%.

Q: With O=C(O)c1cnn(-c2nc3cc(OC(F)(F)F)c(Cl)cc3[nH]2)c1 as the molecule, how does the “outcome” value read?
A: The value was “inactive”.

Q: Which activity change, negative = inhibition does the source give for CO[C@H]1O[C@@H]2O[C@@]3(C)CC[C@H]4[C@H](C)CC[C@@H]([C@H]1C)[C@@]24OO3 here?
A: Its activity change, negative = inhibition is -14.8%.
